Screening results (PubChem BioAssay)
TDP1 cell noCPT: qHTS for Inhibitors of human tyrosyl-DNA phosphodiesterase 1 (TDP1): qHTS in cells in absence of CPT; DT40 Tdp1-/- hTDP1 cells, no CPT, ATP luminescence, 48 h; Potency, µM (top dose mostly 46.2 µM), for the others: at the top dose activity change, negative = growth inhibition, hits mostly inhibitors; actives 15% (n = 420,000); note: potency is the fitted concentration of half-maximal effect; % is set by controls: 0 for no effect and ±100 for the full control effect; nearly all actives have a fitted effect of over 55% in size
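No-CPT arm: Tdp1-/-;hTDP1 DT40 cells (400/well) plus compounds, incubated ≥48 hr at 37 °C. Readout CellTiter-Glo luminescence.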
MCF10A rereplic: DNA re-replication induction in MCF 10a cells | MCF 10A DNA re-replication, Hoechst nuclear intensity, 48 h | Potency, µM (highest dose often 46.1 µM), for the others: at the top dose activity, positive = re-replication, hits mostly activators | actives 2.9% (n = 350,000) | AID 624296; note: potency is the fitted concentration of half-maximal effect; % of control where 0% means no effect; nearly all actives have a fitted effect of over 50% in size
Chronic BCR inh: chronic active BCR signaling inhibition; ABC-DLBCL IkBa-CBG/CBR reporter, luminescence ratio, 4 h; Potency, µM (series often up to 46.1 µM), for the others: top-dose activity change, negative = inhibition, usual class: inhibitors; actives 0.05% (n = 340,000); AID 493014; active = well fitted inhibition curve with a large enough effect in the signal ratio, with a control signal flat, not every such curve was filed as active; inconclusive = small, poorly fitted or top-dose-only effect, or effect the other way, or a change in a side signal; the % refers to the signal ratio;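 note: potency is the fitted concentration of half-maximal effect; plate controls were basal doxycycline-induced cells for no effect and cells given 10 µM MG132 for full effect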
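Compounds up to 46 uM were incubated four hours with TMD8 cells whose green CBG68 luciferase is fused to IkappaBalpha; red CBR luminescence normalised the signal, and concentration-effect curves were fitted to fusion, red and ratio data.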
DT40 TDP1 CPT: growth inhibition of DT40 Tdp1-/-;hTDP1 cells with camptothecin (screen for TDP1 inhibitors) | chicken DT40 Tdp1-/-;hTDP1 cells + 20 nM CPT, ATP luminescence, 48 h | Potency, µM (doses to about 46.2 µM), for the others: top-dose activity change, negative = growth inhibition, usual class: inhibitors | actives 12% (n = 420,000); note: potency is the fitted concentration of half-maximal effect; % is set by controls: 0 for no effect and ±100 for the full control effect; nearly all actives have a fitted effect of over 55% in size
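Cell growth measured by CellTiter-Glo luminescence after a minimum 48 h, 37 C compound exposure with 20 nM CPT in Tdp1-knockout DT40 cells stably expressing hTDP1, seeded 400/well; qHTS titration format.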
SW480 rereplic: DNA re-replication induction in SW480 cells | SW480 DNA re-replication, Hoechst DNA content imaging, 48 h | Potency, µM (highest dose often 46.1 µM), for inactives: top-dose re-replication activation, actives largely listed as activators | actives 1.8% (n = 340,000) | AID 624297; note: potency is the fitted concentration of half-maximal effect; % of control where 0% means no effect; nearly all actives have a fitted effect of over 55% in size
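SW480 cells exposed to compounds for 48 hr at 37 C, 5% CO2, then Hoechst-stained 40 min. Nuclear DNA content imaged by fluorescence scanning (405 nm excitation, 500-530 nm emission); re-replication scored as increased high-intensity nuclei.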
IL1B secr inh: inhibitors of inflammasome signaling (IL-1 beta secretion) | THP-1 LPS/ATP IL-1B secretion, AlphaLISA, 16 h; hits give low values | activity change, % at 57.5 µM | actives 4.7% (n = 360,000); in the data active = activity change below about -50%; inconclusive = mostly about -30% to -49%; note: % is set by controls: 0 for no effect and ±100 for the full control effect
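Secreted IL-1B measured by AlphaLISA bead assay after 16 h compound exposure of THP-1 cells; compounds (final up to 57.5 uM) added 1 h before LPS (250 ng/mL) and ATP (1.25 mM) stimulation; lower signal means less secretion.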
Numbers without * were called inactive; u = inconclusive; x = no result given; ! = not confirmed by another sample; [ ] = another dose, or the depositor's remark. The list is not random: actives were taken first. Their share in the collection is about 19%. Unless noted, calls come from the whole dose curve; as a rule, active = well fitted curve in the direction sought with a large enough effect; inconclusive = small, poorly fitted or top-dose-only effect, or another doubt; inactive = no such curve, though single readings can be large; an effect the other way counts as inactive or inconclusive.

SMILES | TDP1 cell noCPT | MCF10A rereplic | Chronic BCR inh | DT40 TDP1 CPT | SW480 rereplic | IL1B secr inh
O=C(NCCc1cccs1)Nc1ccc2nc([C@@H]3O[C@H](CO)[C@@H](O)[C@H]3O)[nH]c2c1 | -14% | x | x | -12% | x | 0
COc1ccc(C)cc1NC(=O)c1ccc2c(c1)N(Cc1cccc(Cl)c1)C(=O)c1ccccc1S2=O (stereo not given) | -9% | x | -12% | -10% | x | x
CN1CCN(C(CNC(=O)c2ccc(Br)o2)c2ccc(F)cc2)CC1 (stereo not given) | -8% | 10% | 8% | -1% | 0% | -16
C#CCOCCOCCOCCNc1nc(N2CCN(C(=O)[C@H]([C@@H](C)CC)n3cc(CCCCN)nn3)CC2)nc(N2CCN(C(=O)[C@H]([C@@H](C)CC)n3cc(CCCN=C(N)N)nn3)CC2)n1 | 3% | -28% | -7% | 3% | -37% | 5
Cc1ccc(S(=O)(=O)ON2C(=O)c3cccc4cccc(c34)C2=O)cc1 | 16µM* | -1% | 0% | u | -17% | 35
CN(C)S(=O)(=O)c1ccc(Cl)c(C(=O)NC2CCN(Cc3ccccc3)C2)c1 (stereo not given) | u | -5% | 1% | -9% | 1% | -12
Cc1ccc(C(CCNC(C)c2cccs2)c2ccco2)cc1 (stereo not given) | 18µM* | -3% | -9% | u | 1% | u
Cc1ccc(S(=O)(=O)N2CCC(C(=O)O)CC2)cc1 | 1% | -7% | u | -7% | 7% | -4
c1ccc(-c2ccc(N3CC4(CCNCC4)C3)cc2)cc1 | 2.6µM* | x | x | 4.1µM* | x | x
COc1cccc(N2CCN(C(=O)c3cc4c(=O)n(Cc5ccccc5)ccc4nc3C)CC2)c1 | u | 14% | -10% | 16µM*! | 7% | 54
N=c1c2c(n(Cc3ccc(Cl)c(Cl)c3)c3c1CCC3)CCCC2 | 2.6µM* | u | -11% | 2.9µM* | 2% | -72*
Cc1c(Cl)cccc1-n1ncc(C(=O)NC2CCCC2)c1C1CCN(C(=O)OC(C)(C)C)CC1 | 21µM* | x | x | u | x | x
Cc1cc(C)c(S(=O)(=O)N(C)CC(=O)N2CCCC2)c(C)c1 | u | x | x | -6% | x | 20
O=C(/C=C/c1c(Cl)cccc1Cl)NCc1ccco1 | 5.8µM* | -1% | u | u | -4% | -17
COc1cccc(NC(=O)c2cc3c(=O)n(Cc4cccnc4)ccc3nc2C)c1 | -30% | x | x | 3% | x | x
CN1CCCCC1C(=O)N1CCC(Oc2cccc(CN3CCN(c4ccccn4)CC3)c2)CC1 (stereo not given) | u | x | x | 12%[9.04 µM] | x | x
CC(C)(C)S(=O)N1Cc2cc(C(=O)NCC(F)(F)F)nc(-c3cccc(-c4cccc(F)c4)c3)c2[C@H]1CCO (stereo not given in full) | 21µM* | x | x | u | x | u
O=C(NC1CCCC1)C(c1ccsc1)N(Cc1ccccc1)C(=O)Cc1cccs1 (stereo not given) | 13µM* | 20% | 7% | 18µM* | 8% | -22
CCC(=O)Nc1ccccc1-c1nc2ccccc2n(CC(=O)c2ccc(Br)cc2)c1=O | -10% | x | x | 4% | x | x
CCCC(=O)N1CCCC(c2cc(C(=O)Nc3ccc4c(c3)OCO4)no2)C1 (stereo not given) | 5% | x | x | -29% | x | 4
CN(CCO)C(=O)c1cn(C2CCN(Cc3ccc4ccccc4c3)CC2)nn1 | -9% | x | x | 16%[9.04 µM] | x | x
COC(=O)c1ccc(NC(=O)CC(=O)Nc2ccc(C(=O)OC)cc2)cc1 | 18% | 15µM* | u | -7% | -2% | 12
CCOc1ccccc1CNC(=O)c1cnc2sc(N3CCC(C)CC3)nn2c1=O | -11% | x | x | -19% | x | x
CCCc1ccc(C2=Nn3c(nnc3C(C)C)SC2)cc1 | u | 5% | -13% | u | -13% | -91*
